# Reference: ChEMBL document CHEMBL1157539, “Thousands of chemical starting points for antimalarial lead identification” (Nature, 2010)
# Columns and labels:
# Type in all cases: functional
# Plasmodium falciparum [1] = assay: GSK_TCMDC: Inhibition of Plasmodium falciparum 3D7 in whole red blood cells, using parasite LDH activity as an index of growth. Test compounds present at 2uM
# Plasmodium falciparum [2] = assay: GSK_TCMDC: Inhibition of Plasmodium falciparum Dd2 in whole red blood cells, using parasite LDH activity as an index of growth. Test compounds present at 2uM
# HepG2 = assay: GSK_TCMDC: Percent inhibition of human HepG2 cell line. Test compounds present at 10uM.
Structure (SMILES),Inhibition (Plasmodium falciparum [1]) [%],Inhibition (Plasmodium falciparum [2]) [%],Inhibition (HepG2) [%]
Cc1cccc2nc(-c3ccc(-c4cccc(NC(=O)NCc5ccccc5)c4)cc3)[nH]c12,95,0,25
Cc1cc(Nc2ncc(Cl)c(Nc3ccccc3C(N)=O)n2)n[nH]1,98,96,70
CCOc1cc(C)ccc1NC1CCN(CCCCNC(=O)c2ccc(NC(=O)c3ccc(Cl)cc3)cc2)CC1,100,70,17
COc1cc(C)nc2ccc(NC(=O)Nc3ccc4nc(C)cc(OC)c4c3)cc12,100,83,79
CCc1cn2c3c(cc(C(=O)N[C@@H](Cc4cc(F)cc(F)c4)[C@H](O)CNC4CC4)cc13)N(C)S(=O)(=O)CC2.O=CO,100,99,3
CCN(CC)CCN(Cc1ccc(-c2ccc(C(F)(F)F)cc2)cc1)C(=O)Cn1c(CCc2c(F)cccc2F)nc(=O)c2ccccc21.O=C(O)C(O)C(O)C(=O)O,100,61,36
N=C(N)NN=CC(=O)Nc1ccc(C(F)(F)F)cc1.O=S(=O)(O)O,100,9,5
CCN(CC)CCc1ccc2c(=O)cc(CCc3cccc(F)c3F)n(CC(=O)N(C)Cc3ccc(-c4ccc(C(F)(F)F)cc4)cc3)c2c1.O=C(O)C(O)C(O)C(=O)O,97,45,98
Nc1nc(N)c2cc(NC(=O)c3ccc(Cl)c(Cl)c3)ccc2n1,100,83,100
CCCc1cc(NCC)nc(Nc2ccc(C)cc2)n1,95,16,22
CN1CCN(C(C(=O)NCc2cc(Cl)cc(Cl)c2)c2ccc(Nc3cccc(C(F)(F)F)c3)cc2)CC1 (stereo unspecified),85,98,49
O=C(Cc1c[nH]cn1)Nc1cccc(-c2ccc(-c3nc4ccccc4[nH]3)cc2)c1,99,72,7
Cc1ccc(O)cc1Nc1ccnc2cc(-c3ccccn3)ccc12.Cl [GW440139A],97,98,6
Cc1ccc(Cn2nc(N3CCNCC3)ccc2=O)cc1NC(=O)Nc1ccc(-c2ccccc2)cc1.O=C(O)C(F)(F)F,94,20,46
O=C(NC1CCN(Cc2ccccc2)CC1)c1cccc(Nc2nc(-c3ccccc3)cs2)c1,84,3,70
CCc1ccc(-c2nc3cc(NC(=O)c4cc([N+](=O)[O-])cc([N+](=O)[O-])c4)ccc3o2)cc1,93,12,12

Structure (SMILES),Inhibition (Plasmodium falciparum [1]) [%],Inhibition (Plasmodium falciparum [2]) [%],Inhibition (HepG2) [%]
O=C(NCc1ccc(Cl)c(Cl)c1)c1ccc(-c2nc3ccc(Cl)cc3[nH]2)cc1,96,22,20
CS(=O)(=O)c1ccc(CNCc2cccc(-c3ccc(-c4nc5cc(C(F)(F)F)ccc5[nH]4)cc3)c2)cc1.O=C(O)C(F)(F)F,100,96,31
O=C(/C=C/c1ccc(Cl)c(Cl)c1)NCCCCCN1CCCC(CNC(=O)Nc2ccc(C(F)(F)F)cc2)C1 (stereo unspecified),100,7,27
CCCC(CNCc1cccc(C)c1)CNc1cc(=O)c2ccccc2[nH]1 (stereo unspecified),99,89,0
CN1CCC(OC(=O)c2cc3cc(-c4ccccc4)ccc3n2S(=O)(=O)c2ccccc2)CC1.Cl,88,10,31
Cc1ccc(NS(=O)(=O)c2ccc(-c3ccccc3)cc2)c(Cn2cnc(N3CCCNCC3)cc2=O)c1.O=C(O)C(F)(F)F,87,33,10
CCCCCN1CCCC(CNS(=O)(=O)c2ccc(C(=O)Nc3ccc(C(F)(F)F)cc3)cc2)C1.O=C(O)C(F)(F)F (stereo unspecified),94,0,51
O=C(c1cc(C(=O)Nc2ccccc2F)c(=O)n(-c2ccccc2F)c1)c1cc(Cl)ccc1O,98,80,2
Cl.O=C(NC1CCC(CCN2CCc3ccc(-c4cnccn4)cc3CC2)CC1)c1cccc(-n2cccn2)c1 (stereo unspecified),93,1,23
Cl.O=c1cc(NCCCNCc2scc(I)c2I)[nH]c2ccccc12,100,73,0
CC(=O)c1ccc(NC(=O)Nc2ccc3nccc(N4CCN(C)CC4)c3c2)cc1,100,93,2
Fc1ccc2c(NN=Cc3ccc(Cl)cc3)ccnc2c1,100,99,7
Cc1cc(C(=O)CSc2nc3ccccc3n2-c2ccccc2)c(C)n1C1CCS(=O)(=O)C1 (stereo unspecified),92,0,0
CC(C)CC(NC(=O)c1cccc(OCCN2CCOCC2)c1)C(=O)NC(/C=N/NC(=O)c1ccccc1)CCc1ccccc1 (stereo unspecified),96,88,0
CCCOc1ccc(C(=O)Nc2nonc2-c2ccc(OC)c(OC)c2)cc1,99,97,0
Cc1noc(-c2ccc3c(c2)CCN(CCC2CCC(NC(=O)/C=C/c4cccc(Cl)c4)CC2)CC3)n1.Cl (stereo unspecified),86,24,37
